Records with an inconclusive call do not appear. The source made the active and inactive calls. Unless noted, the call rests on the fitted dose curve; in most records, active means well fitted curve in the direction sought with a large enough effect; inconclusive means small, poorly fitted or top-dose-only effect, or another doubt; inactive means no such curve, though single readings can be large; an effect the other way counts as inactive or inconclusive.

Test [1] can be described thus: Primary qHTS for inhibitors of nuclear receptor binding SET domain protein 2 (NSD2) in an isogenic RCH-ACV NSD2 p.E1099K mutant (9B) (AID 1645876; further: potency means the concentration at half of the fitted maximal effect; nearly all actives have a fitted effect of over 70% in size). (In general: In qHTS, concentration-response curves come from the screen itself.)
A short description of test [2]: Primary qHTS for inhibitors of nuclear receptor binding SET domain protein 2 (NSD2) in an RCH-ACV wild type WT cells (2C) (AID 1645877). Further: potency means the concentration at half of the fitted maximal effect; nearly all actives have a fitted effect of over 70% in size.
Test [3] deals with Glutathione peroxidase 1 (Homo sapiens) (UniProt P07203). The test can be described thus: Primary qHTS Assay for Inhibitors of Recombinant Selenoprotein Glutathione Peroxidase 1 (GPX1) (AID 1845191). Further: nearly all actives have a fitted effect of over 65% in size. The method in brief: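 10 nM GPX1 + cpd, 30 min RT; start w/ 1 mM GSH, 0.5 mM cumene hydroperoxide, 0.5 mM NADPH, 100 nM GR, 0.01% BSA; buffer 50 mM Tris-HCl pH 7.5, 2 mM EDTA, 150 mM NaCl; Fl 340/450, 0 & 15 min.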

The nature of test [4]: qHTS drug screen for cell cycle checkpoint inhibitors in PARPi-resistant BRCA-mutant ovarian cancer cell lines. (AID 1963452; calls by dose curve; further: potency means the concentration at half of the fitted maximal effect). The note with it: PEO1/OlaR viability, CellTiter-Glo luminescence, 96 h; for Z-AUC: stronger effect = lower value. The procedure, abridged:
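PEO1, PEO4 and PEO1/OlaR ovarian cancer cells, 600 per well, exposed 96 h at 37C to a dilution series. Viability read by CellTiter-Glo luminescence, normalized to DMSO and empty wells; activity summarized as Z-AUC.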

Test [5] is described as follows: qHTS assay to identify inhibitors of the type 1 interferon - major histocompatibility complex class I in skeletal muscle: Counter screen cell viability and HiBit confirmation (AID 1347412). Further: potency means the concentration at half of the fitted maximal effect. On activity change, negative = inhibition: on the % scale 0 is the no-effect control and ±100 the full control effect. On all read-outs here: nearly all actives have a fitted effect of over 60% in size. To be noted: iHSKM muscle cells + IFN-b, HiBiT or CellTiter-Glo, 24 h; for activity change, negative = inhibition: at 45.9 µM (top of the series). The procedure, abridged:
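HLA-B*08:01–HiBiT knock-in immortalized human myoblasts (C25cl48) stimulated with 4.0 ng/ml human IFN-beta and dosed with compound in a 12-point 1:3 titration (top final 46 uM). After 24 hrs at 37 C, HiBiT lytic luminescence or CellTiter Glo ATP read out.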

In test [6] the target is Phospholipid hydroperoxide glutathione peroxidase GPX4 (Homo sapiens) (UniProt P36969). The test can be described thus: Primary qHTS Assay for Inhibitors of Recombinant Selenoprotein Glutathione Peroxidase 4 (GPX4) (AID 1845192). Further: nearly all actives have a fitted effect of over 65% in size. Further: potency means the concentration at half of the fitted maximal effect. On activity change, negative = inhibition: on the % scale 0 is the no-effect control and ±100 the full control effect. The note with it: outcome: dose series up to 50 µM unless noted. The procedure, abridged: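 NADPH consumption, followed by fluorescence at 340/450 nm between 0 and 15 min, reports GPX4 activity via coupled glutathione reductase (100 nM). Enzyme 200 nM was pre-exposed to compound 30 min; 0.5 mM cumene hydroperoxide and 1 mM GSH served as substrates.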

Test [7] in a line: qHTS to identify inhibitors of the type 1 interferon - major histocompatibility complex class I in skeletal muscle: primary screen against the NCATS Mechanism Interrogation Plate v5.0 (MIPE) Libary (AID 1347411).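 Further: plate controls were vehicle for no effect and reference inhibitor for full effect; nearly all actives have a fitted effect of over 65% in size.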 The procedure, abridged: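 Immortalized human C25cl48 myoblasts with HiBit knocked into endogenous HLA-B*08:01 were stimulated with 4.0 ng/ml IFN-beta and exposed to compounds (11-point 1:3 titration, top 46 uM final) for 24 hrs at 37 C; HiBiT lytic luminescence measured.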

Test [8] can be described thus: Validation of Assay for Modulators of Lamin A Splicing (AID 1459; active means well fitted curve in the direction sought with a large enough effect in the signal ratio; the % refers to the signal ratio;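 further: cells exposed to compound for two days before reading; 0% is about no effect; ratio rise marks activators and ratio drop marks inhibitors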). The procedure, abridged:
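S3 HeLa cells stably expressing a lamin A-EGFP splicing minigene and DsRed2 were seeded at 600 cells/well in Opti-MEM with 2% FBS, pin-dosed, and incubated 48 hrs at 37 °C, 5% CO2. Laser-scanning cytometry (488 nm) gave GFP/RFP total intensity ratio.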

Test [9] addresses DNA repair nuclease/redox regulator APEX1 (Homo sapiens) (UniProt P27695). The test can be described thus: qHTS Validation Assay for Inhibitors of the Human Apurinic/apyrimidinic Endonuclease 1 (APE1) (AID 1705;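 further: TAMRA fluorescence gain over two minutes as APE1 cuts a quenched THF abasic duplex; on the % scale 0 is the no-effect control and ±100 the full control effect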). The method in brief:
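Human APE1 was preincubated with compound for 15 min at room temperature, then 50 nM (final) THF-abasic double-stranded DNA substrate bearing 5'-TAMRA and 3'-BHQ-2 was added. Incision-driven fluorescence rise (ex 525/em 598 nm) was read kinetically.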

Test [10] is described as follows: Counterscreen for APE1 Inhibitors: Fluorescent Dye Displacement Validation Assay (AID 1707).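 Further: plate controls were ThO with dsDNA and no compound for no effect and ThO without dsDNA for full effect.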 The method in brief:
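Assay buffer: Tris-HCl pH7.5 with 50mM NaCl, 2 mM MgCl2, 0.01% Tween-20. Dye 250 nM, duplex 50 nM final. Readout: decrease in ThO endpoint fluorescence, 480 nm excitation, 540 nm emission.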
On the technique in general: The purpose of a counterscreen is to sort out artefacts and off-target activity.

Test [11] concerns the target Ferritin light chain (Equus caballus) (UniProt P02791). The experiment in a line: qHTS Validation Assay for Identification of Novel General Anesthetics (AID 2323). Further: on the % scale 0 is the no-effect control and ±100 the full control effect. The method in brief:
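Competitive displacement of profluorescent 1-aminoanthracene (1-AMA, 50% saturated solution in PBS) from 10 uM horse-spleen apoferritin. Compounds incubated 10 min at room temperature; fluorescence read at 380 nm excitation/535 nm emission, normalized to free 1-AMA and complex, fitted with four-parameter Hill equation.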

Test [12] deals with ATP-dependent DNA helicase Q1 (Homo sapiens) (UniProt P46063). The experiment in a line: qHTS Validation Assay for Inhibitors of RecQ-Like Dna Helicase 1 (RECQ1) (AID 2353).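 Further: plate controls were DMSO vehicle for no effect and enzyme-free control for full effect.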 The method in brief: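 50 nM RECQ1T1 preincubated 15 min with compound in Tris pH 8.0 buffer with MgCl2, DTT, Tween-20 and 2.5 ug/ml poly(dI-dC); started with 200 nM TAMRA/BHQ-2 forked duplex and 2 mM ATP. Unwinding read as fluorescence (525/598 nm), two reads 2 h apart.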

The nature of test [13]: Quantitative high throughput screen for delayed death inhibitors of the malarial parasite plastid, 96 hour incubation (AID 488745). Further: nearly all actives have a fitted effect of over 70% in size. Further: potency means the concentration at half of the fitted maximal effect. The procedure, abridged: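 P. falciparum carrying an integrated firefly luciferase reporter, grown in erythrocytes (2% hematocrit, 0.1% parasitemia final) in RPMI 1640/0.5% Albumax, was exposed to compound for 96 h (two generations) at 37 C, 5% CO2. Luminescence decrease indicated growth inhibition.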

Test [14] in a line: Quantitative high throughput screen for delayed death inhibitors of the malarial parasite plastid, 48 hour incubation (AID 488752). Further: nearly all actives have a fitted effect of over 65% in size. Further: potency means the concentration at half of the fitted maximal effect. The procedure, abridged: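 Erythrocytes infected with P. falciparum carrying an integrated firefly luciferase reporter (2% hematocrit, 0.1% parasitemia final) were exposed to compounds in RPMI 1640/0.5% Albumax for 48 h at 37 C, 5% CO2. Growth inhibition was scored as reduced luminescence.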

Test [15] has as its target M-phase phosphoprotein 8 (Homo sapiens) (UniProt Q99549). The test can be described thus: qHTS Validation Assay for Inhibitors for MPP8 Chromodomain Interactions with Methylated Histone Tails (AID 488949). Further: top concentration of the series differs between compounds; on the % scale 0 is the no-effect control and ±100 the full control effect; nearly all actives have a fitted effect of over 55% in size. The procedure, abridged: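 MPP8 (50 nM) was preincubated with biotinylated H3(1-18)K9me3 peptide (50 nM) in PBS pH 7.4, 0.01% Tween-20 for 30 min at room temperature, then with compounds for 30 min; binding was detected by AlphaScreen.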

The target of test [16] is Transient receptor potential cation channel subfamily V member 1 (Homo sapiens) (UniProt Q8NER1). The experiment in a line: HTS Assay for Compounds that Act as Enhancers of the Vanilloid Receptor 1 (AID 488979). Further: 0% is about no effect. The procedure, abridged: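 Calcium influx kinetics via Fluo-8 (480/520 nm) in TRPV1-expressing cells, 2000/well cultured overnight at 35.5C. Compound-alone read 3 min (agonist phase), followed by EC20 capsaicin challenge for 2 min (enhancer phase).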

Test [17] has as its target Thyrotropin receptor (Homo sapiens) (UniProt P16473). The test can be described thus: qHTS Assay for Antagonists of the Thyroid Stimulating Hormone Receptor (AID 488980). Further: 0% is about no effect. The method in brief: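 HEK293 cells transfected with human TSHR, suspended in HEPES-buffered HBSS with 70 uM RO 20-1724, were treated with compounds plus TSH at EC80 (4 nM final). cAMP was measured by competitive HTRF (cryptate anti-cAMP antibody, cAMP-d2 acceptor).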

Test [18] has as its target Thyrotropin-releasing hormone receptor (Homo sapiens) (UniProt P34981). The test can be described thus: qHTS for Small Molecule Agonists and Allosteric Enhancers of Human TRH Receptor: Validation Screen for Agonists (AID 493127;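 active means calcium activation more than 3 SD above the typical response in the agonist read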;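 further: intracellular calcium rise by fluo-8 fluorescence before TRH EC20 addition; 0% is about no effect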). The note with it: TRH receptor agonist cell assay; at 2 µM; stronger effect = higher value. The procedure, abridged: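 TRHR-expressing cells were plated overnight in serum-containing medium, then loaded with fluo-8 calcium dye at room temperature for 30 min–1.5 h. After a 10 s baseline, compound was pin-transferred and calcium fluorescence (ex 480/em 530) read kinetically for agonist response.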

In test [19] the target is Galactokinase (Homo sapiens) (UniProt P51570). The test can be described thus: qHTS Validation Assay for Inhibitors of Human Galactokinase (GALK) (AID 493189). Further: 0% is about no effect. The procedure, abridged:
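GALK (5 nM) with 35 uM ATP and 100 uM galactose in HEPES pH8.0, MgCl2, NaCl, DTT, BSA; 1 h at room temperature. Residual ATP read by Kinase-Glo Plus luminescence after 10 min.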

Test [20] is described as follows: Validation screen for small molecules that induce DNA re-replication in SW480 colon adenocarcinoma cells (AID 504364). Further: 0% is about no effect. The method in brief:
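SW480 cells seeded at 250 per well were exposed to compound or DMSO for 48 hr at 37 C, 5% CO2, then stained with Hoechst for 40 min. DNA content per nucleus was imaged (405 nm ex, 500-530 nm em).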

The mark [21] stands for this setting: measured here: PEO1 parental Z-AUC.

Chain of Phospholipid hydroperoxide glutathione peroxidase GPX4 (Homo sapiens) (P36969 whole entry, looked up): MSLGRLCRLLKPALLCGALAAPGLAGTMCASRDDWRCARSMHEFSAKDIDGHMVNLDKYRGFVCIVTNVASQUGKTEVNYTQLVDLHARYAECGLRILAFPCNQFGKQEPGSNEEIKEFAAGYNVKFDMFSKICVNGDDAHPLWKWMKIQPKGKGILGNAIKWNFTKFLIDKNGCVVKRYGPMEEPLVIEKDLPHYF
Chain of Glutathione peroxidase 1 (Homo sapiens) (P07203 whole entry, looked up): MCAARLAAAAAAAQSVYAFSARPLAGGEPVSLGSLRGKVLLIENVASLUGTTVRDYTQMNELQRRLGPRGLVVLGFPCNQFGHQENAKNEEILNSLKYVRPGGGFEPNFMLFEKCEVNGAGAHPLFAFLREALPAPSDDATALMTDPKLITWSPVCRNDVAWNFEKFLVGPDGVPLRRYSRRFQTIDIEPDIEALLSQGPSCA
Chain of Thyrotropin-releasing hormone receptor (Homo sapiens) (P34981 whole entry, looked up): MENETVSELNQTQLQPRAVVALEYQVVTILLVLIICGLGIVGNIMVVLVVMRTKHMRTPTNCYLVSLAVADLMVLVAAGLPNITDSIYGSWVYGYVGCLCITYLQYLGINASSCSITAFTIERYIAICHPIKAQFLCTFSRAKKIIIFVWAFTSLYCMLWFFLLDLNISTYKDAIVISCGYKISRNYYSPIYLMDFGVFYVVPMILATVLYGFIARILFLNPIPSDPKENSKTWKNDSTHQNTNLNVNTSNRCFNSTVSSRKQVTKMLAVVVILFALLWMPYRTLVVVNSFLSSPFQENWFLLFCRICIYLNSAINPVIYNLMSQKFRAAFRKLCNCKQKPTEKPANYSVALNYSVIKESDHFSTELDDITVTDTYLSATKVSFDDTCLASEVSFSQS
Chain of Transient receptor potential cation channel subfamily V member 1 (Homo sapiens) (Q8NER1 whole entry, looked up): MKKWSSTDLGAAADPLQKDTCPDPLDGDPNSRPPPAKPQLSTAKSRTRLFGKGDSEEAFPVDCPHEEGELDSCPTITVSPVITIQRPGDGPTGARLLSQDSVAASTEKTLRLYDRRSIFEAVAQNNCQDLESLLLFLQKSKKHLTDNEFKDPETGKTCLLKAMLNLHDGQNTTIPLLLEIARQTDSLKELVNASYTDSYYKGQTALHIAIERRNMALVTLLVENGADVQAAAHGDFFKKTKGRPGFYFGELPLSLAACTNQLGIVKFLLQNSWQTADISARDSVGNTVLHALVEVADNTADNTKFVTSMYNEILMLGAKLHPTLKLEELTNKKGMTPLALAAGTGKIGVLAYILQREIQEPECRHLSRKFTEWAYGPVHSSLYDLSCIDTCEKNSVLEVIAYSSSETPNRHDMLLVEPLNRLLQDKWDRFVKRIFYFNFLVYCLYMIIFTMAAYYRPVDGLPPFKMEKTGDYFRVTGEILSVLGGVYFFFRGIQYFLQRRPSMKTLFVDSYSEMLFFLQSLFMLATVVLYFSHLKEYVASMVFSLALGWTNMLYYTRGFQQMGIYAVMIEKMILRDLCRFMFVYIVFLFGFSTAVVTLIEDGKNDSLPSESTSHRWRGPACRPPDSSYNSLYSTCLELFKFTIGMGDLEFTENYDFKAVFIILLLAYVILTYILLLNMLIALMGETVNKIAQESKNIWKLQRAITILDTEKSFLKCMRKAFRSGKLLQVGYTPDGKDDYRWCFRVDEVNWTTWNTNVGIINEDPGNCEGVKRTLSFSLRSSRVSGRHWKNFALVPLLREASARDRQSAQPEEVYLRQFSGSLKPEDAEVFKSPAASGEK
Chain of Thyrotropin receptor (Homo sapiens) (P16473 whole entry, looked up): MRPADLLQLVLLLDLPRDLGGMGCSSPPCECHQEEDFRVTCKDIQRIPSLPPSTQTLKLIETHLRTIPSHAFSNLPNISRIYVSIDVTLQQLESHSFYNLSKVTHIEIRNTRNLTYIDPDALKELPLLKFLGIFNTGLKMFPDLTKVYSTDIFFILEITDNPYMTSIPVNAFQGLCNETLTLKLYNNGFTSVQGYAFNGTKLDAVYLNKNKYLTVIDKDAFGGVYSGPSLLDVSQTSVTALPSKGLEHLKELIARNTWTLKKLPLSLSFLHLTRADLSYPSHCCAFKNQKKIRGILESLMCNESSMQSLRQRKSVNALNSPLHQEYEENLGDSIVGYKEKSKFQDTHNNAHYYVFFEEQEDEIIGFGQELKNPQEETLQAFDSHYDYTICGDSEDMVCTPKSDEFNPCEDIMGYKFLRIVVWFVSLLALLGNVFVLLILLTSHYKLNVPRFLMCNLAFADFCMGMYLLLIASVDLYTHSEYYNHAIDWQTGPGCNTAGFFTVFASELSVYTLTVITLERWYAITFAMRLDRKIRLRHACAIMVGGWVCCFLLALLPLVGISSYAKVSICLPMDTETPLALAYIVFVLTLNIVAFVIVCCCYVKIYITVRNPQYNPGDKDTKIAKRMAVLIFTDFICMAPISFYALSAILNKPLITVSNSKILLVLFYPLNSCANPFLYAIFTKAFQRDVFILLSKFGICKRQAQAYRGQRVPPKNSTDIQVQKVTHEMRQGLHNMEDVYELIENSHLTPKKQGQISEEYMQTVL
Chain of Galactokinase (Homo sapiens) (P51570 whole entry, looked up): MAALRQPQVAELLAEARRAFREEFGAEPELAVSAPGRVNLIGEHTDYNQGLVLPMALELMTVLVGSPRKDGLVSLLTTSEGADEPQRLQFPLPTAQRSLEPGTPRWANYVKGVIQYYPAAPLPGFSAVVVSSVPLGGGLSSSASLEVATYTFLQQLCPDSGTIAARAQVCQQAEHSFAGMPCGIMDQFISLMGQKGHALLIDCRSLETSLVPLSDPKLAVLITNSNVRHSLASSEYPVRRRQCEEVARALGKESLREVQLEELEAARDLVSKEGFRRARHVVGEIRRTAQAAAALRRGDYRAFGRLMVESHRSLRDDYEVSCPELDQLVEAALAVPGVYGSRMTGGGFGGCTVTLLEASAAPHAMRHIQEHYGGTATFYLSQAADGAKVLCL
Chain of DNA repair nuclease/redox regulator APEX1 (Homo sapiens) (P27695 whole entry, looked up): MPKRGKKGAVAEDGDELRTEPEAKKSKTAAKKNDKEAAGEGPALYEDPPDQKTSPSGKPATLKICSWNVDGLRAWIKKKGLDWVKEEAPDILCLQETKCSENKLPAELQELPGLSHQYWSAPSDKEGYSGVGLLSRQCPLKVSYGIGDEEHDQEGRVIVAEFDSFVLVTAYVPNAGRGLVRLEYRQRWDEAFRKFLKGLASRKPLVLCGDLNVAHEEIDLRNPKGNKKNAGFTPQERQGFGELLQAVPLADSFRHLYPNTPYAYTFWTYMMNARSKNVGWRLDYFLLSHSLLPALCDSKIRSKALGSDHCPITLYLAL
Chain of Ferritin light chain (Equus caballus) (P02791 2-175 limits assumed): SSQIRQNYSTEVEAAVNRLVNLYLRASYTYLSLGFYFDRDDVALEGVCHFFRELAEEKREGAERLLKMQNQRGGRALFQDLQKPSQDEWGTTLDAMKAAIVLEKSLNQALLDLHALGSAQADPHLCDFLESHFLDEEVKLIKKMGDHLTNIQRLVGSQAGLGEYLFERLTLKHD
Chain of M-phase phosphoprotein 8 (Homo sapiens) (Q99549 whole entry, looked up): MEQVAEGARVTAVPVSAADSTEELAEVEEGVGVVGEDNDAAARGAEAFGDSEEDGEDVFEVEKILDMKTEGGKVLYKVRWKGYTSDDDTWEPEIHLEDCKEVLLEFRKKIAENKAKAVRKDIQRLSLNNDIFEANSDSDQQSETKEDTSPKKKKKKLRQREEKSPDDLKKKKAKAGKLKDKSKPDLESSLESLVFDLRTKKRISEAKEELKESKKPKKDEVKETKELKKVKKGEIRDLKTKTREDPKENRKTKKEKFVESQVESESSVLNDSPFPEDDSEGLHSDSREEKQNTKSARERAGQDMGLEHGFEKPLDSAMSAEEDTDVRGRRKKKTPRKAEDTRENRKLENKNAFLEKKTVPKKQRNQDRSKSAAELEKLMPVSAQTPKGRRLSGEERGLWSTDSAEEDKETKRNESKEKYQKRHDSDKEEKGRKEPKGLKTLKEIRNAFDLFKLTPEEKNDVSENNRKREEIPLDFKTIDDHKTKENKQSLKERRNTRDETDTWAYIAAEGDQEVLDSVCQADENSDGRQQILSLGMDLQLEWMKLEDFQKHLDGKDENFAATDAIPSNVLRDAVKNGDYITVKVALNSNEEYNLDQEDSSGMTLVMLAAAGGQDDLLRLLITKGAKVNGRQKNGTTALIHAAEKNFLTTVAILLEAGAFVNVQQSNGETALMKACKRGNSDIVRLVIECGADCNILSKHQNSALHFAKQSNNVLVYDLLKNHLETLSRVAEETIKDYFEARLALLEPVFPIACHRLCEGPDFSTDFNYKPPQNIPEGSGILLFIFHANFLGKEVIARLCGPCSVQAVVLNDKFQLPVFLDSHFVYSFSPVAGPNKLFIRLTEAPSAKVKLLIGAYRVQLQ
Chain of ATP-dependent DNA helicase Q1 (Homo sapiens) (P46063 whole entry, looked up): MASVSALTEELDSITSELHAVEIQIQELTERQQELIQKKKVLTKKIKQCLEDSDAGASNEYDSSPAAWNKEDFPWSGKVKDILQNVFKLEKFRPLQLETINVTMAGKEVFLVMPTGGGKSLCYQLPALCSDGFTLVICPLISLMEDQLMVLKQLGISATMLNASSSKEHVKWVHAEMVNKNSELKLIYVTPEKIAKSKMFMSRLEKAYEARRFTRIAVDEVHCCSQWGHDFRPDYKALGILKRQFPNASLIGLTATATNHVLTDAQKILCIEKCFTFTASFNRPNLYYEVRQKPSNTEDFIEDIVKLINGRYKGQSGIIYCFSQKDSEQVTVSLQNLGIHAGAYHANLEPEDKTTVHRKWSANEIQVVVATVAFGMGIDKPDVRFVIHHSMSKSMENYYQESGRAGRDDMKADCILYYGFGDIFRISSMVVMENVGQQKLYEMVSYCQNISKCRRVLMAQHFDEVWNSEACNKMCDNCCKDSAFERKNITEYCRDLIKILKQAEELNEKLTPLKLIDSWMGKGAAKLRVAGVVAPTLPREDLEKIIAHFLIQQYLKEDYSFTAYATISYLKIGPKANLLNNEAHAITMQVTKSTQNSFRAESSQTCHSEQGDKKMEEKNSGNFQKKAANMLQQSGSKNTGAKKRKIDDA

For `O=C(/C=C/C#Cc1cccc(NS(=O)(=O)c2ccccc2)c1)NO`, the Potency in [1] was 0.456 µM (active); in [2], 0.574 µM (active); in test [5] (HiBiT), 6.25 µM (active). In addition, in test [3], the Potency entry is “inactive”. Also, the figures for the Z-AUC in [4], in test [4] (setting [21]) and in test [4] (measured here: PEO4 Z-AUC) were -0.732 (inactive), -0.336 and -0.647, respectively. The activity change, negative = inhibition in test [5] (Viability) is -1.87% (inactive).
For the compound `N#CCC1(n2cc(-c3ncnc4[nH]ccc34)cn2)CN(C2CCN(C(=O)c3ccnc(C(F)(F)F)c3F)CC2)C1`, the Potency is 18.6 µM (active) in test [2], 20.2 µM (active) in test [6] and 1.57 µM (active) in test [5] (HiBiT). In addition, the Z-AUC was -0.205 (inactive) in test [4], -0.513 in test [4] (setting [21]) and -0.617 in test [4] (measured here: PEO4 Z-AUC). The activity change, negative = inhibition in test [5] (Viability) was 14.7% (inactive).
Regarding `C[C@@H]1Cc2c([nH]c3ccccc23)[C@@H](c2c(F)cc(/C=C/C(=O)O)cc2F)N1CC(C)(C)F`, the Potency result in test [7] and in test [3] was “inactive” in each case. The Z-AUC in test [4] is -0.309 (inactive); in [4] (setting [21]), -0.682; in test [4] (measured here: PEO4 Z-AUC), -0.807.
For the compound `C[C@@H](Oc1cc(C(=O)Nc2ccc(C(=O)N3CCN(C)CC3)cc2)nnc1N)c1c(Cl)ccc(F)c1Cl`, the Potency is 2.63 µM (active) in [1] and 1.48 µM (active) in test [2]. Further, the Potency entry in test [3] and in test [6] was “inactive” each time. Also, the values for the Z-AUC in [4], in test [4] (setting [21]) and in test [4] (measured here: PEO4 Z-AUC) were -0.576 (inactive), -1.08 and -1.2, respectively. Also, the activity change, negative = inhibition in test [5] (HiBiT) is -32.5% (inactive).
For the compound `C/C=C(/C)C(=O)O[C@H]1C(C)=CC23C(=O)C(C=C(CO)[C@@H](O)[C@]12O)[C@H]1[C@@H](C[C@H]3C)C1(C)C` (stereo partly drawn), the Potency entry in test [7] and in [6] was “inactive” each time. Also, the Z-AUC was -0.0624 (inactive) in [4], -0.301 in test [4] (setting [21]) and -0.581 in test [4] (measured here: PEO4 Z-AUC).
As for `COc1nnc2ccc(N3CCC(c4ccc(OCCN5CCN(C)C(=O)[C@H]5C)cc4)CC3)nn12`, in test [4], the Potency is 0.195 µM (active).
For `O=c1cc(N2CCOCC2)oc2c(-c3ccc4c(c3)OCCO4)csc12`, the Potency in [5] (HiBiT) is 14 µM (active).
As to `NC(=O)c1cccc2c(NC(CN3CCC3)c3ccc(Cl)c(C(F)(F)F)c3)ncnc12` (stereo not drawn), the activity change, negative = inhibition in test [5] (HiBiT) was -0.923% (inactive).
Consider `CN1CCN(c2ccc3nc(-c4cc(C(C)(C)C)c(OCCCC(=O)NCCCN=[N+]=[N-])c(C(C)(C)C)c4)[nH]c3c2)CC1`, for which the Potency in test [5] (Viability) is 24.9 µM (active).
On the same count and under the same terms, with `CCN(CC)CCNC(=O)c1c(C)[nH]c(/C=C2/C(=O)Nc3ccc(-c4csc(-c5ccccc5)n4)cc32)c1C` the figure was 24.9 µM (active).
`CC(C)C[C@H]1C(=O)N2CCCC2[C@]2(O)O[C@](NC(=O)[C@@H]3C=C4c5cccc6[nH]c(Br)c(c56)C[C@H]4N(C)C3)(C(C)C)C(=O)N12` (stereo partly drawn): the outcome in test [8], in [11], in test [16], in test [17] and in test [19] was inactive. Also, the Potency result in test [9], in test [10], in [12] and in test [15] was “inactive” in each case. In addition, the Potency in [13] was 9.28 µM (active); in test [14], 8.28 µM (active). Further, the activation in [18] was 0.625% (inactive).
`COc1cc2c(cc1OC)C(c1ccccc1)CN(C)CC2` (stereo not drawn): the result in test [8], in [11], in [16], in test [17], in test [19] and in [20] was inactive. Further, the Potency entry in test [9], in [10], in [12], in test [13], in [14] and in test [15] was “inactive” in each case. Further, the activation in test [18] was 1.81% (inactive).

Source of the values: PubChem BioAssay (NCATS).
